The record followed here is PubChem BioAssay (NCI).

This is part of a sample that, as a whole, favours compounds with a hit. Of some 83,000 tested, about 20% had one in any assay.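 Values shown are percent growth following 48 h exposure of cells in 96-well plates to a single concentration of compound; below 10 was considered active.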 Unmarked numbers belong to inactive results. Active and inactive are the calls of the source.

This assay concerns MDA-MB-468 breast. In words: NCI-60 one-dose screen, 48 h (100 = growth as untreated, 0 = no growth, -100 = all killed). As to conditions: 10 µM unless noted.
As to `CCCCCCCO`, the growth was 96.4%.
In the case of `CCCCCCCCCCCCCCCC(=O)O[C@@H]1[C@@H](O)[C@@H](O)C([C@H](NC(=O)[C@@H]2C[C@@H](CCC)CN2C)[C@H](C)Cl)O[C@@H]1SC` (stereo not given in full) it was 97.9%; in that of `COc1ccc(-c2cc(-c3c(C)oc4cc5occc5c(OC)c4c3=O)nc(N)c2C#N)cc1OC`, 76.2%; in that of `Oc1c(Cl)cc(Cl)c2ccc(CN3CCCCC3)nc12`, 29.3%.
In the case of `COc1cc(/C=N/Nc2ncnc3c2c(C)nn3-c2ccc(F)cc2)ccc1O` it was 92%; in that of `CC(=O)Oc1c2c(nc3c1c1ccccc1n3Cc1ccccc1)-c1ccccc1C2`, 92.2%.
In the case of `CC(C)c1ccc(Cc2cnc(NC(=O)c3cc(Br)cs3)s2)cc1` it was -4.52% (active); in that of `CCN(CC)c1ccc(CNc2cc(C)nc3ccc(OC)cc23)cc1`, 2.98% (active); in that of `Nc1nc(N)c2c(ccc3c2ccn3Cc2cccc([N+](=O)[O-])c2)n1`, -84.7% (active).
On to `COC1=C(Br)C(=O)C(OC)=C(Br)C1=O`, for which the growth is 89.2%.
Regarding `CCc1nc2ccc(Cc3ccc(C(=O)NO)cc3)cc2c(=O)n1CCc1ccccc1`, the growth is -65.1% (active).
To `Cc1ccc(-c2nn(-c3ccccc3)cc2/C=C/C(=O)c2ccc(NC(=O)CCCCCCC(=O)NO)cc2)cc1` belongs 70.9%.
To `COc1ccc(-c2ccc(-c3ccc(C(=N)N)cc3)s2)cc1Cl` belongs -65% (active); to `Cn1c2ccccc2c2nn(C(=O)c3ccccc3)c(=O)nc21`, 107%; to `COc1ccc(-c2cn[nH]c2-c2ccc(OC)c(O)c2)cc1`, 47.1%.
